Measured values taken from the supplement of paper PMC10849652.
About 7,900 targets were measured; listed, in parts, are those with a hit and a random draw of the rest. About 0.6% of all pairs of compound and target were hits.

These targets were tested with C1COCCN1CCN2C3=CC=CC=C3N=C2NC(=O)C4=CC(=CC=C4)[N+](=O)[O-] [IRAK-1-4 Inhibitor I] (assay: log2 fold change, soluble protein after heating vs DMSO (PISA); higher = thermal stabilisation; K562 cells, 10 uM, 30 min; active = over 0.2 and 3.5 SD of the protein, either way, in both replicates (recomputed)).
Method in brief: (§1)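 Soluble protein was defined as the supernatant after 21,000xg for 90 min. It came from K562 cells at 2×10^6 cells/mL given 10 μM compound for 30 min, heated in aliquots for 3 min across 48°C-58°C, pooled, and extracted in PBS with 0.5% NP-40 at 4°C, and was quantified by TMTpro 16plex LC-MS/MS with equalised channel sums. Thermal stability against control samples, from duplicates, is reported as log2 fold change.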

Sequence of UniProt Q7L7X3 (Q7L7X3 whole entry, looked up): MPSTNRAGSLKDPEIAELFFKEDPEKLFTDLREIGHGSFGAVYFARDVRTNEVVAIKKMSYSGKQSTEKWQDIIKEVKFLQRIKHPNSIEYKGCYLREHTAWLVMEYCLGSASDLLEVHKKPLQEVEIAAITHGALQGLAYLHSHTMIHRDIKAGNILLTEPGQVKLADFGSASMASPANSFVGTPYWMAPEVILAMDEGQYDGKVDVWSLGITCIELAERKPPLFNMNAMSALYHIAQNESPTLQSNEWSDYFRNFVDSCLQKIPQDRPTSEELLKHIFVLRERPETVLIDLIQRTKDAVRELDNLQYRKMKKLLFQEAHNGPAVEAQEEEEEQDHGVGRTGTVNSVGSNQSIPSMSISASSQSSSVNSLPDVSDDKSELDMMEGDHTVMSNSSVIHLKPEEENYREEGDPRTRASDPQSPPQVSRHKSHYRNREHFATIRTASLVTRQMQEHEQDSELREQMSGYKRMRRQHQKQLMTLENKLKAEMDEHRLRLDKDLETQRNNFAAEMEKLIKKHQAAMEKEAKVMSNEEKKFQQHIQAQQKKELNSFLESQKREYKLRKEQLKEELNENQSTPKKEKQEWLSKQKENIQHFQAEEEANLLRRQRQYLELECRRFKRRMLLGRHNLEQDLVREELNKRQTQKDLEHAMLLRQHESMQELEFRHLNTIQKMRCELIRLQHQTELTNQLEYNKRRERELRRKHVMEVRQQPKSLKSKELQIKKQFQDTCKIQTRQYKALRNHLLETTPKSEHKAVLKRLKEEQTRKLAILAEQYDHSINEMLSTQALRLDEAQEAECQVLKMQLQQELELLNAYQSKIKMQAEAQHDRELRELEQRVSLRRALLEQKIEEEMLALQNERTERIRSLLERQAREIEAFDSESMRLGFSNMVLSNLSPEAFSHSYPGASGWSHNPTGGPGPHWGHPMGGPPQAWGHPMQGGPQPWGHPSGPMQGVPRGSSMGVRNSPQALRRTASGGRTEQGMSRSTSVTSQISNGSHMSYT
Sequence of UniProt O60271 (O60271 whole entry, looked up): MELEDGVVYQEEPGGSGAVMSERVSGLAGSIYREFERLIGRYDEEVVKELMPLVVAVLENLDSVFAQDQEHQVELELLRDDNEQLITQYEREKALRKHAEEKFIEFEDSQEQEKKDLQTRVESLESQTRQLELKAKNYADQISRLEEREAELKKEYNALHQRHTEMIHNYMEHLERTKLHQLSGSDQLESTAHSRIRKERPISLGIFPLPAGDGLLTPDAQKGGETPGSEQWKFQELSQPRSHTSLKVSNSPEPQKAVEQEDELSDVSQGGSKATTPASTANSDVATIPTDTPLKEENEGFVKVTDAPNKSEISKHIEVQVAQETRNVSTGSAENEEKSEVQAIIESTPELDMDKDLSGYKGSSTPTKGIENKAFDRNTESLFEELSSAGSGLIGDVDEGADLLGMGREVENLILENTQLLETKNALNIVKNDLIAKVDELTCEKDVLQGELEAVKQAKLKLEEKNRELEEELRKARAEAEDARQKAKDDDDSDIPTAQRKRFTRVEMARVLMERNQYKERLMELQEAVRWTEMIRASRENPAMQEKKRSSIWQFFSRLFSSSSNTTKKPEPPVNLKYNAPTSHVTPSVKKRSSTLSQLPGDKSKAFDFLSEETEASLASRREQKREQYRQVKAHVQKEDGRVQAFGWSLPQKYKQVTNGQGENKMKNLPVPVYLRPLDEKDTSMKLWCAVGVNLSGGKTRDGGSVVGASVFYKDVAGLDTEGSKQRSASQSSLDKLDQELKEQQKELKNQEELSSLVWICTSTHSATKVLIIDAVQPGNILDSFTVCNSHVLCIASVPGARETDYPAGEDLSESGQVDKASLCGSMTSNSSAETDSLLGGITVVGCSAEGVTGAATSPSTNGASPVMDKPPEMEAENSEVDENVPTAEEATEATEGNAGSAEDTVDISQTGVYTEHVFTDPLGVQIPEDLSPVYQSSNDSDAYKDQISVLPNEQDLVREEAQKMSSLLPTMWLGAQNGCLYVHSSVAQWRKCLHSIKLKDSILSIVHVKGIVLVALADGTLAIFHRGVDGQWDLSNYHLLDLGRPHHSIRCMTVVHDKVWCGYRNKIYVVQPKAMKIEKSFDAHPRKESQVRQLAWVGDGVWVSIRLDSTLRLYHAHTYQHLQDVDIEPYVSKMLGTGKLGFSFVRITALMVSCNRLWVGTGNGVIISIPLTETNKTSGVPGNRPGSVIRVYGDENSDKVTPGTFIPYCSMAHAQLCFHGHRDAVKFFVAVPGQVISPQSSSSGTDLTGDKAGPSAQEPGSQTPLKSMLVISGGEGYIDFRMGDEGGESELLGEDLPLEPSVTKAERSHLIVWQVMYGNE
Sequence of UniProt Q8TCT7 (Q8TCT7 whole entry, looked up): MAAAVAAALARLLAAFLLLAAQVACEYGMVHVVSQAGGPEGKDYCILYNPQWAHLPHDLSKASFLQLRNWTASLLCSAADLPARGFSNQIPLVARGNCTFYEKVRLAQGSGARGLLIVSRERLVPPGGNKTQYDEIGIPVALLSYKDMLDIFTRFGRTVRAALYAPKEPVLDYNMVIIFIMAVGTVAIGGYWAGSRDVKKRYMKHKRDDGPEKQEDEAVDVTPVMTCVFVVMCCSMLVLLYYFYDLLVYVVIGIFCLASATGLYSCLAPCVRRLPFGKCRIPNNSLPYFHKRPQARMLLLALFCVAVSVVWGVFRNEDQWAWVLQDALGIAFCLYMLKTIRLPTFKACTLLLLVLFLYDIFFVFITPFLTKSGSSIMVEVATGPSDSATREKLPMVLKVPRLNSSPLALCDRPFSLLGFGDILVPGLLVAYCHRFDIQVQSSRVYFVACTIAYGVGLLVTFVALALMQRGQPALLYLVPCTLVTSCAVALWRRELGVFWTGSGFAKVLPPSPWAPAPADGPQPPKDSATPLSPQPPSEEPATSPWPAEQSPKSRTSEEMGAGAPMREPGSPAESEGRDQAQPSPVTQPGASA
Sequence of UniProt Q5T5C0 (Q5T5C0 whole entry, looked up): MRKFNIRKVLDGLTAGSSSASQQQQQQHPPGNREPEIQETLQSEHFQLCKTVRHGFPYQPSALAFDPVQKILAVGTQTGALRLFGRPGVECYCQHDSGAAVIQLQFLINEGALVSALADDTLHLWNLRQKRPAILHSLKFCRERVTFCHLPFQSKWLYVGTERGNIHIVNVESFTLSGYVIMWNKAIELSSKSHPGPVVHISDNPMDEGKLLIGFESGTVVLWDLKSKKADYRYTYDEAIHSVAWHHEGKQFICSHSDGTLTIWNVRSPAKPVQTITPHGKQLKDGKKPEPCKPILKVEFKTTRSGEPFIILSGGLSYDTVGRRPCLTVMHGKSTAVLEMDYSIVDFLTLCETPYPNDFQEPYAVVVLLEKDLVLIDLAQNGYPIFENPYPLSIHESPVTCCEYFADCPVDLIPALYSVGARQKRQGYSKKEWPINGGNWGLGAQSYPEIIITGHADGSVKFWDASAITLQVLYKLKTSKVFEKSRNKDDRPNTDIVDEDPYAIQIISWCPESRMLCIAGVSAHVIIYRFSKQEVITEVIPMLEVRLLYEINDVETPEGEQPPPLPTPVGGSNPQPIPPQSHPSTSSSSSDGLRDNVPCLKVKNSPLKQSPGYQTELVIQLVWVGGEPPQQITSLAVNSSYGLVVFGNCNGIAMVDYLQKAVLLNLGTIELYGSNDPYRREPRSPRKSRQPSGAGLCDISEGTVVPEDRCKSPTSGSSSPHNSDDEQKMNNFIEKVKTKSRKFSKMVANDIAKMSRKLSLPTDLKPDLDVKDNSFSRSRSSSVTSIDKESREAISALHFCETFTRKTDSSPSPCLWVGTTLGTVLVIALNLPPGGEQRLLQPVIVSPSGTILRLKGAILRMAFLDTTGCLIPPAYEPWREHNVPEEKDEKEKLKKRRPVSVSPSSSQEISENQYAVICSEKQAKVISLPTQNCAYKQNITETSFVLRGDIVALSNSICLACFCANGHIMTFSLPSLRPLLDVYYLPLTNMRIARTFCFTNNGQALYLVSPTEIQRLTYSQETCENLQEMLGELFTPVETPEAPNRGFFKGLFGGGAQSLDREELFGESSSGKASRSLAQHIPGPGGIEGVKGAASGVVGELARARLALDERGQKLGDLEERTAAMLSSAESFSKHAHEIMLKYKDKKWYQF
Sequence of UniProt Q8WXA9 (Q8WXA9 whole entry, looked up): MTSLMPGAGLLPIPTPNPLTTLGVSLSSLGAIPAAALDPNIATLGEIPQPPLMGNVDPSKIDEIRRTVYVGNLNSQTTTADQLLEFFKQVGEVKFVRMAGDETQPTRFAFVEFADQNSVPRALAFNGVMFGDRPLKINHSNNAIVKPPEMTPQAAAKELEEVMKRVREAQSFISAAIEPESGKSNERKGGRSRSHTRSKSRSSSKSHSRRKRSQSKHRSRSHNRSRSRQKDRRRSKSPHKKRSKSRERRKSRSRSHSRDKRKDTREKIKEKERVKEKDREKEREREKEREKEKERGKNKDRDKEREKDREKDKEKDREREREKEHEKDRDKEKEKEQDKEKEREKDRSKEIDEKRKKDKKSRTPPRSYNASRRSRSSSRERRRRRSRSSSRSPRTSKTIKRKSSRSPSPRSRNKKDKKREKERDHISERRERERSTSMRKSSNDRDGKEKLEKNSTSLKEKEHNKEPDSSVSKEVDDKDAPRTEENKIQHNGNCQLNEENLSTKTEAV
Sequence of UniProt O00193 (O00193 whole entry, looked up): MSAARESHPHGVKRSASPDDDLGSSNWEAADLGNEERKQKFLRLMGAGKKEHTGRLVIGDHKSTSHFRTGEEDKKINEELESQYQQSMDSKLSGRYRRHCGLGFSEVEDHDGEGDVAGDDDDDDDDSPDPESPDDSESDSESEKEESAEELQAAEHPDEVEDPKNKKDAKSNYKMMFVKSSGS
Sequence of UniProt Q9Y5L4 (Q9Y5L4 whole entry, looked up): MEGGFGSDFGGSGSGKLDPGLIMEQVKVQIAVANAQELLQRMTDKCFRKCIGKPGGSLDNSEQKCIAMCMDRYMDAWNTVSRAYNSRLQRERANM
Sequence of UniProt Q16385 (Q16385 whole entry, looked up): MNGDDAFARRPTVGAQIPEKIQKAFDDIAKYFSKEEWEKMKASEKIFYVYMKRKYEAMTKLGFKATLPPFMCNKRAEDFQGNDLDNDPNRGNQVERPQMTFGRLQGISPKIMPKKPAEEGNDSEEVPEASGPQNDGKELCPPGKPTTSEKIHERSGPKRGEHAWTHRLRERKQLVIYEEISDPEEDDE

log2 fold change, inactive:
TBC1D23 (UniProt Q9NUY8) 0.062
TFB2M (UniProt Q9H5Q4) 0.037
TGFBRAP1 (UniProt Q8WUH2) -0.088
SNX9 (UniProt Q9Y5X1) -0.011
THRAP3 (UniProt Q9Y2W1) -0.116
SRRM2 (UniProt Q9UQ35) -0.074
SSX2 (UniProt Q16385) -0.038
SMAP (UniProt O00193) 0.134
SMARCA5 (UniProt O60264) -0.108
SPAG9 (UniProt O60271) -0.003
SURF1 (UniProt Q15526) 0.021
TANGO6 (UniProt Q9C0B7) -0.117
SYNE1 (UniProt Q8NF91) 0.062
STAM2 (UniProt O75886) 0.033
SRSF2 (UniProt Q01130) -0.069
SMAD9 (UniProt O15198) -0.033
SPPL2B (UniProt Q8TCT7) -0.004
SUOX (UniProt P51687) 0.123
SPART (UniProt Q8N0X7) 0.008
TLK1 (UniProt Q9UKI8) 0.027
STXBP5 (UniProt Q5T5C0) -0.025
TCOF1 isoform 4 (UniProt Q13428) -0.009
TERF2IP (UniProt Q9NYB0) -0.023
TARS2 (UniProt Q9BW92) -0.076
TM9SF2 (UniProt Q99805) 0.06
TIPRL (UniProt O75663) -0.011
SREK1 isoform 2 (UniProt Q8WXA9) -0.245
SNX3 (UniProt O60493) -0.049
STXBP2 isoform 3 (UniProt Q15833) -0.11
SMPD4 isoform 4 (UniProt Q9NXE4) -0.034
TIMM13 (UniProt Q9Y5L4) -0.031
SPTBN1 (UniProt Q01082) -0.079
SUN2 (UniProt Q9UH99) -0.04
TAOK1 (UniProt Q7L7X3) 0.011
SMARCE1 (UniProt Q969G3) -0.29
SRI (UniProt P30626) -0.017
SNRPB2 (UniProt P08579) 0.067

What follows are targets tested with C=CC(=O)N1CCC[C@@H](n2nc(-c3ccc(Oc4ccccc4)cc3)c3c(N)ncnc32)C1 [ibrutinib] in the same assay as above.
Method in brief: as §1

log2 fold change, inactive:
TBC1D23 (UniProt Q9NUY8) -0.02
TFB2M (UniProt Q9H5Q4) -0.029
TGFBRAP1 (UniProt Q8WUH2) -0.067
SNX9 (UniProt Q9Y5X1) 0.025
THRAP3 (UniProt Q9Y2W1) 0.01
SRRM2 (UniProt Q9UQ35) -0.015
SSX2 (UniProt Q16385) -0.004
SMAP (UniProt O00193) -0.063
SMARCA5 (UniProt O60264) -0.135
SPAG9 (UniProt O60271) -0.003
SURF1 (UniProt Q15526) -0.028
TANGO6 (UniProt Q9C0B7) -0.077
SYNE1 (UniProt Q8NF91) -0.015
STAM2 (UniProt O75886) 0.008
SRSF2 (UniProt Q01130) 0.016
SMAD9 (UniProt O15198) 0.007
SPPL2B (UniProt Q8TCT7) 0.013
SUOX (UniProt P51687) -0.007
SPART (UniProt Q8N0X7) -0.033
TLK1 (UniProt Q9UKI8) -0.003
STXBP5 (UniProt Q5T5C0) -0.037
TCOF1 isoform 4 (UniProt Q13428) -0.034
TERF2IP (UniProt Q9NYB0) -0.009
TARS2 (UniProt Q9BW92) -0.043
TM9SF2 (UniProt Q99805) 0.01
TIPRL (UniProt O75663) -0.005
SREK1 isoform 2 (UniProt Q8WXA9) -0.006
SNX3 (UniProt O60493) 0.011
STXBP2 isoform 3 (UniProt Q15833) -0.057
SMPD4 isoform 4 (UniProt Q9NXE4) -0.044
TIMM13 (UniProt Q9Y5L4) 0.012
SPTBN1 (UniProt Q01082) -0.013
SUN2 (UniProt Q9UH99) 0.056
TAOK1 (UniProt Q7L7X3) -0.057
SMARCE1 (UniProt Q969G3) 0.185
SRI (UniProt P30626) -0.032
SNRPB2 (UniProt P08579) 0.074
